Data as given in PubChem BioAssay AID1159580 (chemical genetic matrix, 2015).
Among all 5,500 compounds or so, about 2,000 (36%) were called active. About 18% were inconclusive and are not listed. Cut-off read from the data, not from the text of the source: active = normalized growth mostly below about 0.91 (no sharp cut-off); inconclusive = no clear call, values can overlap the other calls; inactive = mostly above about 0.92. The list shows a part of the results.

Assay: chemical genetic growth profiling, strain panel (AID 1159580);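 note: tested at 20 µM; growth read once vehicle control cultures reached saturation at 30 °C; 1 = growth at the plate median or of vehicle wells; lower values mean less growth of the strain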
Settings: growth OD

Measured: normalized growth

CC1C[C@H]2CC(=O)[C@H]3CCCN4CCC[C@H]2[C@]34C1 (stereo partly specified)
inactive: S. cerevisiae deletion strains, locus YAL021C, strain ccr4, active compounds read low 1.01 | S. cerevisiae deletion strains, locus YAL026C, strain drs2, active compounds read low 1.01 | S. cerevisiae deletion strains, locus YAL030W, strain snc1, active compounds read low 1 | S. cerevisiae deletion strains, locus YBL061C, strain skt5, active compounds read low 1.01 | S. cerevisiae deletion strains, locus YBR009C, strain hhf1, active compounds read low 1 | S. cerevisiae deletion strains, locus YBR021W, strain FUR4, active compounds read low 0.996 | S. cerevisiae deletion strains, locus YBR023C, strain chs3, active compounds read low 1.02 | S. cerevisiae deletion strains, locus YBR171W, strain sec66, active compounds read low 0.996 | S. cerevisiae deletion strains, locus YBR229C, strain ROT2, active compounds read low 1 | S. cerevisiae deletion strains, locus YBR231C, strain swc5, active compounds read low 0.993 | S. cerevisiae deletion strains, locus YBR279W, strain paf1, active compounds read low 1.02 | S. cerevisiae deletion strains, locus YCL011C, strain gbp2, active compounds read low 1.02 | S. cerevisiae deletion strains, locus YCL016C, strain dcc1, active compounds read low 1.02 | S. cerevisiae deletion strains, locus YCL029C, strain bik1, active compounds read low 1.02 | S. cerevisiae deletion strains, locus YCL061C, strain MRC1, active compounds read low 1.01 | S. cerevisiae deletion strains, locus YCL069W, strain vba3, active compounds read low 1.01 | S. cerevisiae deletion strains, locus YCR088W, strain abp1, active compounds read low 1.01 | S. cerevisiae deletion strains, locus YDL005C, strain med2, active compounds read low 1.01 | S. cerevisiae deletion strains, locus YDL035C, strain GPR1, active compounds read low 1.03 | S. cerevisiae deletion strains, locus YDL040C, strain nat1, active compounds read low 1.01 | S. cerevisiae deletion strains, locus YDL074C, strain BRE1, active compounds read low 1.03 | S. cerevisiae deletion strains, locus YDL101C, strain DUN1, active compounds read low 1.02 | S. cerevisiae deletion strains, locus YDL134C, strain PPH21, active compounds read low 1.01 | S. cerevisiae deletion strains, locus YDL185W, strain tfp1, active compounds read low 1.02 | S. cerevisiae deletion strains, locus YDL192W, strain arf1, active compounds read low 1.02 | S. cerevisiae deletion strains, locus YDR001C, strain nth1, active compounds read low 1.01 | S. cerevisiae deletion strains, locus YDR069C, strain doa4, active compounds read low 1.02 | S. cerevisiae deletion strains, locus YDR101C, strain arx1, active compounds read low 1.03 | S. cerevisiae deletion strains, locus YDR137W, strain rgp1, active compounds read low 1.03 | S. cerevisiae deletion strains, locus YDR150W, strain NUM1, active compounds read low 1 | S. cerevisiae deletion strains, locus YDR159W, strain sac3, active compounds read low 1 | S. cerevisiae deletion strains, locus YDR162C, strain NBP2, active compounds read low 1.03 | S. cerevisiae deletion strains, locus YDR195W, strain ref2 0.993 | S. cerevisiae deletion strains, locus YDR297W, strain sur2, active compounds read low 1 | S. cerevisiae deletion strains, locus YDR318W, strain mcm21, active compounds read low 1.02 | S. cerevisiae deletion strains, locus YDR334W, strain swr1, active compounds read low 1 | S. cerevisiae deletion strains, locus YDR335W, strain msn5, active compounds read low 1.01 | S. cerevisiae deletion strains, locus YDR388W, active compounds read low 1.01 | S. cerevisiae deletion strains, locus YDR392W, strain spt3, active compounds read low 0.954 | S. cerevisiae deletion strains, locus YDR502C, strain sam2, active compounds read low 1.01 | S. cerevisiae deletion strains, locus YEL003W, strain gim4, active compounds read low 1.01 | S. cerevisiae deletion strains, locus YEL037C, strain rad23, active compounds read low 1.01 | S. cerevisiae deletion strains, locus YEL061C, strain CIN8 (second series), active compounds read low 1.01 | S. cerevisiae deletion strains, locus YEL061C, strain CIN8, active compounds read low 1.01 | S. cerevisiae deletion strains, locus YER015W, strain faa2, active compounds read low 1.02 | S. cerevisiae deletion strains, locus YER016W, strain bim1, active compounds read low 1.01 | S. cerevisiae deletion strains, locus YER110C, active compounds read low 1.02 | S. cerevisiae deletion strains, locus YER111C, strain swi4, active compounds read low 1 | S. cerevisiae deletion strains, locus YER155C, strain BEM2 (second series), active compounds read low 1.04 | S. cerevisiae deletion strains, locus YER155C, strain BEM2, active compounds read low 0.989 | S. cerevisiae deletion strains, locus YER167W, strain BCK2, active compounds read low 1.01 | S. cerevisiae deletion strains, locus YFR010W, strain ubp6, active compounds read low 1.01 | S. cerevisiae deletion strains, locus YGL078C, strain dbp3, active compounds read low 1.01 | S. cerevisiae deletion strains, locus YGL086W, strain mad1, active compounds read low 1.02 | S. cerevisiae deletion strains, locus YGL167C, strain pmr1, active compounds read low 1.01 | S. cerevisiae deletion strains, locus YGL173C, strain kem1, active compounds read low 1.01 | S. cerevisiae deletion strains, locus YGL227W, strain vid30, active compounds read low 1.01 | S. cerevisiae deletion strains, locus YGL240W, strain doc1, active compounds read low 0.996 | S. cerevisiae deletion strains, locus YGL248W, strain PDE1, active compounds read low 1.01 | S. cerevisiae deletion strains, locus YGL253W, strain hxk2, active compounds read low 1 | S. cerevisiae deletion strains, locus YGR135W, strain pre9, active compounds read low 1.01 | S. cerevisiae deletion strains, locus YGR252W, strain gcn5, active compounds read low 0.999 | S. cerevisiae deletion strains, locus YHR013C, strain ard1, active compounds read low 1.02 | S. cerevisiae deletion strains, locus YHR027C, strain rpn1, active compounds read low 1 | S. cerevisiae deletion strains, locus YHR030C, strain SLT2, active compounds read low 1 | S. cerevisiae deletion strains, locus YHR079C, strain IRE1 (second series), active compounds read low 1.01 | S. cerevisiae deletion strains, locus YHR094C, strain hxt1, active compounds read low 1.02 | S. cerevisiae deletion strains, locus YHR129C, strain ARP1, active compounds read low 1.01 | S. cerevisiae deletion strains, locus YHR142W, strain chs7, active compounds read low 1.02 | S. cerevisiae deletion strains, locus YHR200W, strain rpn10, active compounds read low 1.02 | S. cerevisiae deletion strains, locus YIL066C, strain RNR3, active compounds read low 1.01 | S. cerevisiae deletion strains, locus YIL073C, strain SPO22, active compounds read low 1.06 | S. cerevisiae deletion strains, locus YIL125W, strain kgd1, active compounds read low 1.02 | S. cerevisiae deletion strains, locus YIR030C, strain dcg1, active compounds read low 1.02 | S. cerevisiae deletion strains, locus YJL092W, strain hpr5, active compounds read low 1.01 | S. cerevisiae deletion strains, locus YJL095W, strain BCK1 (second series), active compounds read low 1.01 | S. cerevisiae deletion strains, locus YJL095W, strain BCK1, active compounds read low 1.04 | S. cerevisiae deletion strains, locus YJL115W, strain asf1, active compounds read low 1.01 | S. cerevisiae deletion strains, locus YJL129C, strain trk1, active compounds read low 1.02 | S. cerevisiae deletion strains, locus YJL134W, strain LCB3, active compounds read low 0.994 | S. cerevisiae deletion strains, locus YJL154C, strain vps35, active compounds read low 1.02 | S. cerevisiae deletion strains, locus YJL164C, strain tpk1, active compounds read low 1.01 | S. cerevisiae deletion strains, locus YJL166W, strain qcr8, active compounds read low 1.01 | S. cerevisiae deletion strains, locus YJL168C, strain set2, active compounds read low 1.01 | S. cerevisiae deletion strains, locus YJL187C, strain SWE1 (second series), active compounds read low 1.03 | S. cerevisiae deletion strains, locus YJL187C, strain SWE1, active compounds read low 1 | S. cerevisiae deletion strains, locus YJR043C, strain POL32, active compounds read low 1 | S. cerevisiae deletion strains, locus YKL009W, strain mrt4, active compounds read low 1.03 | S. cerevisiae deletion strains, locus YKL068W, active compounds read low 1.01 | S. cerevisiae deletion strains, locus YKL085W, strain MDH1 (second series), active compounds read low 1 | S. cerevisiae deletion strains, locus YKL085W, strain MDH1, active compounds read low 1 | S. cerevisiae deletion strains, locus YKL160W, strain elf1, active compounds read low 1.02 | S. cerevisiae deletion strains, locus YKL190W, strain CNB1, active compounds read low 0.989 | S. cerevisiae deletion strains, locus YKR001C, strain vps1, active compounds read low 1.02 | S. cerevisiae deletion strains, locus YKR026C, strain gcn3, active compounds read low 1.01 | S. cerevisiae deletion strains, locus YKR091W, strain srl3, active compounds read low 1.02 | S. cerevisiae deletion strains, locus YLL001W, strain dnm1, active compounds read low 1.01 | S. cerevisiae deletion strains, locus YLL026W, active compounds read low 1 | S. cerevisiae deletion strains, locus YLL041C, strain sdh2, active compounds read low 1.01 | S. cerevisiae deletion strains, locus YLR027C, strain aat2, active compounds read low 1.01 | S. cerevisiae deletion strains, locus YLR039C, strain RIC1, active compounds read low 1.04 | S. cerevisiae deletion strains, locus YLR058C, strain SHM2, active compounds read low 1.02 | S. cerevisiae deletion strains, locus YLR102C, strain apc9, active compounds read low 1.02 | S. cerevisiae deletion strains, locus YLR221C, strain rsa3, active compounds read low 1.02 | S. cerevisiae deletion strains, locus YLR258W, strain gsy2, active compounds read low 1.03 | S. cerevisiae deletion strains, locus YLR262C, strain YPT6 (second series), active compounds read low 1.01 | S. cerevisiae deletion strains, locus YLR262C, strain YPT6, active compounds read low 1.12 | S. cerevisiae deletion strains, locus YLR268W, strain sec22, active compounds read low 1.04 | S. cerevisiae deletion strains, locus YLR320W, strain mms22, active compounds read low 1.02 | S. cerevisiae deletion strains, locus YLR330W, strain CHS5, active compounds read low 1 | S. cerevisiae deletion strains, locus YLR342W, strain FKS1 (second series), active compounds read low 0.993 | S. cerevisiae deletion strains, locus YLR342W, strain FKS1, active compounds read low 1.02 | S. cerevisiae deletion strains, locus YLR357W, strain rsc2, active compounds read low 0.995 | S. cerevisiae deletion strains, locus YLR370C, strain arc18, active compounds read low 1.02 | S. cerevisiae deletion strains, locus YLR371W, strain rom2, active compounds read low 1.02 | S. cerevisiae deletion strains, locus YLR384C, strain iki3, active compounds read low 1.02 | S. cerevisiae deletion strains, locus YLR418C, strain cdc73, active compounds read low 1.02 | S. cerevisiae deletion strains, locus YML016C, strain PPZ1, active compounds read low 1.01 | S. cerevisiae deletion strains, locus YML032C, strain rad52, active compounds read low 1.01 | S. cerevisiae deletion strains, locus YML120C, strain ndi1, active compounds read low 1.01 | S. cerevisiae deletion strains, locus YML124C, strain tub3, active compounds read low 1.01 | S. cerevisiae deletion strains, locus YMR058W, strain fet3, active compounds read low 1.01 | S. cerevisiae deletion strains, locus YMR078C, strain ctf18, active compounds read low 1.03 | S. cerevisiae deletion strains, locus YMR125W, strain sto1, active compounds read low 1.01 | S. cerevisiae deletion strains, locus YMR129W, active compounds read low 1.01 | S. cerevisiae deletion strains, locus YMR205C, strain PFK2, active compounds read low 1.02 | S. cerevisiae deletion strains, locus YMR223W, strain ubp8, active compounds read low 1.02 | S. cerevisiae deletion strains, locus YMR231W, strain pep5, active compounds read low 1 | S. cerevisiae deletion strains, locus YMR307W, strain GAS1, active compounds read low 1.01 | S. cerevisiae deletion strains, locus YNL067W, strain RPL9B, active compounds read low 1.03 | S. cerevisiae deletion strains, locus YNL071W, strain lat1, active compounds read low 1.02 | S. cerevisiae deletion strains, locus YNL128W, strain TEP1, active compounds read low 1.03 | S. cerevisiae deletion strains, locus YNL153C, strain GIM3, active compounds read low 1.01 | S. cerevisiae deletion strains, locus YNL209W, strain ssb2, active compounds read low 1.01 | S. cerevisiae deletion strains, locus YNL233W, strain BNI4, active compounds read low 1.03 | S. cerevisiae deletion strains, locus YNL248C, strain rpa49, active compounds read low 0.998 | S. cerevisiae deletion strains, locus YNL250W, strain rad50, active compounds read low 1.05 | S. cerevisiae deletion strains, locus YNL271C, strain bni1, active compounds read low 1.03 | S. cerevisiae deletion strains, locus YNL298W, strain CLA4, active compounds read low 1.01 | S. cerevisiae deletion strains, locus YNL307C, strain MCK1, active compounds read low 1.04 | S. cerevisiae deletion strains, locus YNL322C, strain KRE1 (second series), active compounds read low 1 | S. cerevisiae deletion strains, locus YNL322C, strain KRE1, active compounds read low 1 | S. cerevisiae deletion strains, locus YNR049C, strain mso1, active compounds read low 1.03 | S. cerevisiae deletion strains, locus YNR052C, strain pop2, active compounds read low 1.02 | S. cerevisiae deletion strains, locus YOL012C, strain htz1 1.55 | S. cerevisiae deletion strains, locus YOL147C, strain pex11, active compounds read low 1.02 | S. cerevisiae deletion strains, locus YOR001W, strain rrp6, active compounds read low 1.02 | S. cerevisiae deletion strains, locus YOR061W, strain CKA2, active compounds read low 1.01 | S. cerevisiae deletion strains, locus YOR069W, strain VPS5, active compounds read low 1.01 | S. cerevisiae deletion strains, locus YOR070C, strain gyp1, active compounds read low 1.03 | S. cerevisiae deletion strains, locus YOR080W, strain dia2, active compounds read low 1 | S. cerevisiae deletion strains, locus YOR083W, strain WHI5, active compounds read low 1.02 | S. cerevisiae deletion strains, locus YOR106W, strain vam3, active compounds read low 1.02 | S. cerevisiae deletion strains, locus YOR136W, strain idh2, active compounds read low 1.03 | S. cerevisiae deletion strains, locus YOR144C, strain elg1, active compounds read low 1 | S. cerevisiae deletion strains, locus YOR184W, strain ser1, active compounds read low 1.01 | S. cerevisiae deletion strains, locus YOR265W, strain rbl2, active compounds read low 1 | S. cerevisiae deletion strains, locus YOR270C, strain vph1, active compounds read low 1.05 | S. cerevisiae deletion strains, locus YOR290C, strain snf2, active compounds read low 1.01 | S. cerevisiae deletion strains, locus YOR316C, strain cot1, active compounds read low 1.02 | S. cerevisiae deletion strains, locus YPL051W, strain arl3, active compounds read low 1 | S. cerevisiae deletion strains, locus YPL055C, strain LGE1, active compounds read low 1.03 | S. cerevisiae deletion strains, locus YPL078C, strain atp4, active compounds read low 1.01 | S. cerevisiae deletion strains, locus YPL106C, strain sse1, active compounds read low 0.997 | S. cerevisiae deletion strains, locus YPL240C, strain hsp82, active compounds read low 0.998 | S. cerevisiae deletion strains, locus YPR119W, strain clb2, active compounds read low 1.02 | S. cerevisiae deletion strains, locus YPR141C, strain kar3, active compounds read low 1.02 | S. cerevisiae deletion strains, locus YPR163C, strain tif3, active compounds read low 1.02 | S. cerevisiae deletion strains, locus YPR167C, strain met16, active compounds read low 1.02 | S. cerevisiae deletion strains, strain wtn01, active compounds read low 1.02 | S. cerevisiae strains, strain wild type, active compounds read low 1.01
